Data on 12 compounds can be found in PubChem BioAssay (NCATS).

A number with no mark means an inactive call. Inconclusive results are not listed. Entries that show only a call come without a potency. Active and inactive are the calls of the source. Unless noted, calls come from the whole dose curve; as a rule, active = well fitted curve in the direction sought with a large enough effect; inconclusive = small, poorly fitted or top-dose-only effect, or another doubt; inactive = no such curve, though single readings can be large; an effect the other way counts as inactive or inconclusive.

ATPase family AAA domain-containing protein 5 (Homo sapiens), sequence (Q96QE3 whole entry, looked up, the tested form may be a part): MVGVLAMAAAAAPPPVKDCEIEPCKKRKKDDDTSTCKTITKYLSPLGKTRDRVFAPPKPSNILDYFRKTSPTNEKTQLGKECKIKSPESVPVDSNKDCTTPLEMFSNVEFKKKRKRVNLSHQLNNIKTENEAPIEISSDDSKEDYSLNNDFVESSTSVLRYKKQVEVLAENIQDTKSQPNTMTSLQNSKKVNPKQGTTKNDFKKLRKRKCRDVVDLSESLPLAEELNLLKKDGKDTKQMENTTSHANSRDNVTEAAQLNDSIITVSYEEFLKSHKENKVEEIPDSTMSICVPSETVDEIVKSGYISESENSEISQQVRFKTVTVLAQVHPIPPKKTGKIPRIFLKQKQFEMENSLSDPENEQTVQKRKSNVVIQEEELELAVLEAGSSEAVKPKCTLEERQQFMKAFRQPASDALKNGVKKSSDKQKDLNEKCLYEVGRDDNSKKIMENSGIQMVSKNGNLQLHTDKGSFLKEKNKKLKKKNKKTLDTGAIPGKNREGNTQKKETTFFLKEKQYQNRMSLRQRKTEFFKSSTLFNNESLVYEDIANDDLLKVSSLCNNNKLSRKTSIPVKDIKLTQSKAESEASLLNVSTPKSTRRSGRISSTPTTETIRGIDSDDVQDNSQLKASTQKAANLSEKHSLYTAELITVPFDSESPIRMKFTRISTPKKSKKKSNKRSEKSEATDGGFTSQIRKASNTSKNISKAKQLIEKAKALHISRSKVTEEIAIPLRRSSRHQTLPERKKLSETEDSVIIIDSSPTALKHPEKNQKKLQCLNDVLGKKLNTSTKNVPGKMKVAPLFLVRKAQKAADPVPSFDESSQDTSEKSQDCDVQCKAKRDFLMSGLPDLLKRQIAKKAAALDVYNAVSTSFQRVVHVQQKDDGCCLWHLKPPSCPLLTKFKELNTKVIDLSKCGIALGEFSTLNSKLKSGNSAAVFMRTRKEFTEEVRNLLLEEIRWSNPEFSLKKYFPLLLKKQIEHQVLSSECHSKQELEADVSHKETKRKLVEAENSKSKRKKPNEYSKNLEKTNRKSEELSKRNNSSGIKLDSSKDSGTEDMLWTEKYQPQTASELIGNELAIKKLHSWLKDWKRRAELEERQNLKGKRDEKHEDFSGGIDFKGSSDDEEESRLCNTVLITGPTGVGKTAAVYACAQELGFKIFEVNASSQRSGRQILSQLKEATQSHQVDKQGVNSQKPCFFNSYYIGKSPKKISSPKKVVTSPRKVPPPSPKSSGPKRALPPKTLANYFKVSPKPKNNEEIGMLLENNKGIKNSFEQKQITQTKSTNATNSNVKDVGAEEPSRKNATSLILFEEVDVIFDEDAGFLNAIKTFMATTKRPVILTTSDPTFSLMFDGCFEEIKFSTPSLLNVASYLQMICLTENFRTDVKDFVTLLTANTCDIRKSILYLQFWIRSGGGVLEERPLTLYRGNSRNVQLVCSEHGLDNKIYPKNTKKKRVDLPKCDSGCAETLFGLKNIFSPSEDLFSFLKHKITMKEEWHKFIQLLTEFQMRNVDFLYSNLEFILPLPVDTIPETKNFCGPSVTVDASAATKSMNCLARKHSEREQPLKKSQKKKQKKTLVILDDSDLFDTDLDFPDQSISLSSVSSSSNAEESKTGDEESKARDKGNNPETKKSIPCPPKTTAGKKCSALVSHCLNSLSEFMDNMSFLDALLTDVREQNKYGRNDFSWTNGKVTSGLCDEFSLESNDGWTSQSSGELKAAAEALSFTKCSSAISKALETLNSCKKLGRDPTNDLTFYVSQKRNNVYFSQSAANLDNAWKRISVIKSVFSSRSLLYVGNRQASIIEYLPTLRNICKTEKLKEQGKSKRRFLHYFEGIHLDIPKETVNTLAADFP
Thyrotropin-releasing hormone receptor (Homo sapiens), sequence (P34981 whole entry, looked up): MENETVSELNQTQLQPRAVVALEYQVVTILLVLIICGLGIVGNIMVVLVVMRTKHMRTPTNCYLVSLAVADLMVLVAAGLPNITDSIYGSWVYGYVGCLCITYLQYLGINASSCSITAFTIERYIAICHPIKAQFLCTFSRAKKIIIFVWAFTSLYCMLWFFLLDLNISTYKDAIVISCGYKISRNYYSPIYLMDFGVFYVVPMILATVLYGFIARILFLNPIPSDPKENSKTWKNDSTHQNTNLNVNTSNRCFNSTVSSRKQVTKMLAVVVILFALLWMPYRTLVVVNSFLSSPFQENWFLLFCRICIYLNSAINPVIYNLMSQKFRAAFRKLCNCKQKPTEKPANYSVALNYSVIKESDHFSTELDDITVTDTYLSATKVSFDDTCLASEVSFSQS

Test system in one assay: not listed separately
Briefly: Validation screen for small molecules that induce genotoxicity in human embryonic kidney (HEK293T) cells expressing luciferase-tagged ELG1 (AID 493106). Particulars: luminescence; series mostly up to 46.1 µM. A digest of the protocol:
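qHTS format; 2,000 HEK293T ELG1-luc cells/well; 23 nL compound via pin tool; 16 hr, 37 °C/5% CO2; ONE-Glo, 30 min RT; luminescence read.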
For the compound `N[C@@H](Cc1cnc[nH]1)C(=O)O`, the call was inactive.

For `Nc1cc(Cl)c(NC2=NCCN2)c(Cl)c1`, the compound was classed as inactive.

For `CNCCC(Oc1ccccc1C)c1ccccc1` (centres undefined), the outcome was inactive.

Take `O=C1CCC(c2ccc(-n3ccnc3)cc2)=NN1`: the outcome was inactive.

Turning to `C[C@@H]1C(=O)NC2=Nc3cccc(Cl)c3CN21`, the compound was classed as inactive.

With `C[N+]1(CCCCC[N+]2(C)CCCC2)CCCC1`, the outcome was inactive.

Turning to `CNCCC=C1c2ccccc2CCc2ccccc21`, the outcome was inactive.

With `C[C@]12CC[C@@H]3c4ccc(O)cc4CC[C@H]3[C@@H]1CC[C@@H]2O`, the outcome was inactive.

For `CC1(C)CCC(NC(=O)[C@@H](N)CCC(=O)O)CC1`, the compound was called inactive.

For `CC(C)COC(=O)OCN1C(=O)CN(CCN2CC(=O)N(COC(=O)OCC(C)C)C(=O)C2)CC1=O`, the outcome was inactive.

The target in another assay is ATPase family AAA domain-containing protein 5 (Homo sapiens) (UniProt Q96QE3). Description: Validation screen for small molecules that inhibit ELG1-dependent DNA repair in human embryonic kidney (HEK293T) cells expressing luciferase-tagged ELG1 (AID 493107). Note: nearly all actives have a fitted effect of over 70% in size. Note: potency is the fitted concentration of half-maximal effect. Particulars: HEK293T ELG1-luciferase level, luminescence, 5-fluorouridine co-treatment, 16 h; series mostly up to 46.1 µM. A digest of the protocol:
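ELG1-luciferase HEK293T reporter; 5-fluorouridine + compound/DMSO, 16 hr, 37 °C, 5% CO2; ONE-Glo 30 min RT; luminescence read, qHTS format.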
In the case of `Nc1cc(Cl)c(NC2=NCCN2)c(Cl)c1`, the Potency result was “inactive”.

Turning to `CNCCC(Oc1ccccc1C)c1ccccc1` (centres undefined), the Potency result was “inactive”.

On to `C[C@@H]1C(=O)NC2=Nc3cccc(Cl)c3CN21`, for which the Potency entry was “inactive”.

On to `C[N+]1(CCCCC[N+]2(C)CCCC2)CCCC1`, for which the Potency result is “inactive”.

Turning to `C[C@]12CC[C@@H]3c4ccc(O)cc4CC[C@H]3[C@@H]1CC[C@@H]2O`, the Potency result was “inactive”.

Consider `COc1cc(NS(C)(=O)=O)ccc1Nc1c2ccccc2nc2ccccc12`, for which the Potency was 14.6 µM (active).

On to `CC1(C)CCC(NC(=O)[C@@H](N)CCC(=O)O)CC1`, for which the Potency entry is “inactive”.

`CC(C)COC(=O)OCN1C(=O)CN(CCN2CC(=O)N(COC(=O)OCC(C)C)C(=O)C2)CC1=O`: the Potency entry is “inactive”.

The next assay has as its target Thyrotropin-releasing hormone receptor (Homo sapiens) (UniProt P34981). Briefly: qHTS for Small Molecule Agonists and Allosteric Enhancers of Human TRH Receptor: Validation Screen for Agonists (AID 493127;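 active = calcium activation more than 3 SD above the typical response in the agonist read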;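 note: intracellular calcium rise by fluo-8 fluorescence before TRH EC20 addition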). The following applies: TRH receptor agonist cell assay; at 2 µM; stronger effect = higher value. A digest of the protocol: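 Read-out: intracellular calcium release measured kinetically by FDSS (fluo-8, ex 480/em 530 nm), 1 reading/s after a 10-cycle baseline. TRHR cells, 2000/well, cultured 18 h at 33.5C, dye-loaded at room temp. Compound-evoked positive calcium signal flags agonists.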
`N[C@@H](Cc1cnc[nH]1)C(=O)O`: the activation is 0.0625%.

On to `Nc1cc(Cl)c(NC2=NCCN2)c(Cl)c1`, for which the activation is 1.12%.

Take `O=C1CCC(c2ccc(-n3ccnc3)cc2)=NN1`: the activation was 0.188%.

Turning to `C[C@@H]1C(=O)NC2=Nc3cccc(Cl)c3CN21`, the activation is 1.06%.

In the case of `C[N+]1(CCCCC[N+]2(C)CCCC2)CCCC1`, the activation was 0.75%.

As to `CNCCC=C1c2ccccc2CCc2ccccc21`, the activation was 0.625%.

For `C[C@]12CC[C@@H]3c4ccc(O)cc4CC[C@H]3[C@@H]1CC[C@@H]2O`, the activation was 4.75%.

For `COc1cc(NS(C)(=O)=O)ccc1Nc1c2ccccc2nc2ccccc12`, the activation is -3.12%.

As for `CC1(C)CCC(NC(=O)[C@@H](N)CCC(=O)O)CC1`, the activation is 0.125%.

In the case of `CC(C)COC(=O)OCN1C(=O)CN(CCN2CC(=O)N(COC(=O)OCC(C)C)C(=O)C2)CC1=O`, the activation was 0.75%.

Regarding `COc1cc(-c2ccc(=O)[nH]n2)ccc1OC(F)F`, the activation is -0.438%.
